Compound activity as filed in PubChem.
A selection: hits, their analogues and other compounds. The true share with any hit is near 5.9%.
GALK inhibitor: qHTS Assay for Inhibitors of Human Galactokinase (GALK) | P51570 | Purified GALK, Kinase-Glo residual ATP luminescence | Potency, µM (top dose mostly 57.5 µM), for the others: at the top dose activity change, negative = inhibition, most hits filed as inhibitors | hit rate 0.007% among 270,000 | AID 1868, 2009; also: potency is read from the fitted curve at half-maximal effect
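Human GALK (5 nM) with 35 uM ATP and 100 uM galactose in 20 mM HEPES pH 8.0, 5 mM MgCl2, 60 mM NaCl, 1 mM DTT, 0.01% BSA. After 1 h at room temperature, leftover ATP was read by Kinase-Glo Plus luminescence.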
VP16 counter: VP16 counterscreen qHTS for inhibitors of ROR gamma transcriptional activity; Drosophila S2 Gal4-VP16 UAS-luciferase, luminescence, 20 h; hit rate 3.5% among 310,000; Potency, µM (highest dose often 53.6 µM), for the others: at the top dose activity, negative = inhibition, usual class: inhibitors;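 also: Gal4-VP16 expression switched on by copper sulfate through the metallothionein promoter; potency is read from the fitted curve at half-maximal effect; nearly all actives have a fitted effect of over 50% in size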
Coupling enz: qHTS Assay for Inhibitors of Fructose-1,6-bisphosphate Aldolase from Giardia Lamblia: Coupling assay counterscreen | coupling enzyme system counterscreen, AmpLite Red fluorescence | activity change, negative = inhibition, % at 58.2 µM, hits read low | hit rate 0.67% among 290,000 | AID 2472, 2010; in the data active = activity change below about -30%
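Fluorescence at 525 nm excitation and 598 nm emission measured inhibition of the coupled detection system without aldolase. Compounds (at 57.5 uM final) were preincubated 10 min at room temperature with coupling enzyme reagent before a 20 min substrate/AmpLite Red step.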
RORgamma inh: qHTS for inhibitors of ROR gamma transcriptional activity; Potency, µM (titrated, usually from 53.6 µM), for inactives: at the highest dose activity change, negative = inhibition, most hits filed as inhibitors; AID 2551, 2010; hit rate 5.4% among 310,000; Drosophila S2 Gal4-RORgamma UAS-luciferase reporter, 20 h; also: potency is read from the fitted curve at half-maximal effect; nearly all actives have a fitted effect of over 60% in size
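Luciferase reporter read in Schneider cells carrying Gal4-RORγ (mouse) and UAS-Photinus luciferase; cells given compound 1 h before 700 uM copper sulfate induction, then incubated 20 h at ambient temperature.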
TrxR1 inh: qHTS Assay for Inhibitors of Mammalian Selenoprotein Thioredoxin Reductase 1 (TrxR1): qHTS; AID 588453, 2011; Potency, µM (highest dose often 114 µM), for inactives: top-dose activity change, negative = inhibition, actives largely listed as inhibitors; hit rate 1% among 390,000; recombinant rTrxR1, NADPH fluorescence consumption, selenite substrate; also: potency is read from the fitted curve at half-maximal effect; nearly all actives have a fitted effect of over 65% in size
Target sequence (O89049 whole entry, looked up): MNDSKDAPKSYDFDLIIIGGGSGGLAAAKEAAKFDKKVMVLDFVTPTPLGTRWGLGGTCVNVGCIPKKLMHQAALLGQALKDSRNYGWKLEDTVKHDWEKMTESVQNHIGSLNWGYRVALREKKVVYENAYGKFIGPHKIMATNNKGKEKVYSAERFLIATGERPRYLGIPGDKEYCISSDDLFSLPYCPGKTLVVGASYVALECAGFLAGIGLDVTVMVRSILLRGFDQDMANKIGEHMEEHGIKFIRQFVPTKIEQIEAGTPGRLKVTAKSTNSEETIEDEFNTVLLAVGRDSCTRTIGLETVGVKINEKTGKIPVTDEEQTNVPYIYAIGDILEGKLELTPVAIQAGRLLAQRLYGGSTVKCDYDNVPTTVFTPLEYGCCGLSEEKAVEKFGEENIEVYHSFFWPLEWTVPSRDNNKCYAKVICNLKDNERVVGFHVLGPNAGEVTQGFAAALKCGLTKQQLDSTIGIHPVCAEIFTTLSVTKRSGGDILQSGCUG
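Rat TrxR1 (90 nM in the dispensed reagent) was pre-reduced with 400 uM NADPH for 5 min at room temperature, then incubated with compound for 15 min. After 400 uM selenite was added, NADPH fluorescence (Ex 340/Em 450 nm) was followed for 8 min.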
TrxR1 substrate: qHTS Assay for Substrates of Mammalian Selenoprotein Thioredoxin Reductase 1 (TrxR1): qHTS. Thioredoxin reductase 1, cytoplasmic (Rattus norvegicus), O89049. purified TrxR1 substrate turnover, NADPH consumption readout. Potency, µM (titrated, usually from 114 µM), without a hit: top-dose activity change, negative = substrate turnover. hit rate 0.01% among 390,000; also: potency is read from the fitted curve at half-maximal effect; nearly all actives have a fitted effect of over 50% in size
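Rat TrxR1, dispensed at 90 nM, was prereduced with 400 uM NADPH (final) for 5 min at ~22 deg C, then incubated with compound 15 min before 400 uM selenite. A first-read NADPH fluorescence drop versus no-compound background flagged substrates.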
The depositor's hits bear a star; ? = inconclusive; . = not tested or not shown; ! = not active in a repeat; [ ] = dose if it differs, or a comment. Unless noted, calls follow the shape of the dose curve; as a rule, active = well fitted curve in the direction sought with a large enough effect; inconclusive = small, poorly fitted or top-dose-only effect, or another doubt; inactive = no such curve, though single readings can be large; an effect the other way counts as inactive or inconclusive. % is scaled to controls: 0 for no effect and ±100 for the full control effect.

SMILES	GALK inhibitor	VP16 counter	Coupling enz	RORgamma inh	TrxR1 inh	TrxR1 substrate
COc1ccc(-c2nnc(SCC(=O)Nc3ccc(C(C)=O)cc3)nc2-c2ccc(OC)cc2)cc1	.	.	.	.	18.6%[57.1 µM]	5.9%[57.1 µM]
COc1ccc(-c2csc(NC(=S)NC(=O)c3ccco3)n2)cc1Br	7.4%	?	.	7.94µM*	0.6%	-9.7%
Cc1cc(C)cc(NC(=S)/C(=C(\[O-])c2ccc(Cl)s2)[n+]2cccc(C)c2)c1	0.8%	7.0%	-4.4	-43.9%	12.9%[57.1 µM]	4.4%[57.1 µM]
CC1CCN(C(=S)NC(=O)C2CCCCC2)CC1	-0.1%	?	3.9	12.6µM*	11.1%[57.1 µM]	-5.9%
CCn1c(=O)c2c(n3c(=S)[nH]nc13)-c1ccccc1CC21CCCCC1	-3.0%	-12.7%	6.3	2.82µM*	?	-1.0%
N#Cc1ccccc1S(=O)(=O)N1CCN(C(=O)c2cccc(S(=O)(=O)N3CCCC3)c2)CC1	.	.	.	.	-6.8%	-2.5%
Cc1nn(CC#N)c(=O)n1-c1ccccc1F	2.5%	3.5%	-0.5	10µM*	-2.4%[57.1 µM]	-1.5%
O=[N+]([O-])c1ccc2c(c1Nc1ccccc1)=NC1(CCCCC1)N=2	3.0%	?	-21.4	-26.3%	2.6%	2.5%
CC(=O)C1=C(O)C=C2Oc3c(C(C)=O)c(O)c(C)c(O)c3[C@]2(C)C1=O	.	-6.6%	13.8	13.6%	.	.
CC1CCN(S(=O)(=O)c2ccc(C(=O)Nc3nnc(C4CC4)o3)cc2)CC1	-0.9%	0.316µM*	1.8	0.355µM*	19.7%	-0.3%
Cc1cc(C)c(C(=O)/C=C/c2cccc3ccccc23)c(=O)[nH]1	-2.6%	12.6µM*	-0.6	?	-4.2%	-1.6%
CCN(CC)c1ccc(/C=C/c2nc3ccccc3s2)cc1	-0.3%	7.08µM*	-0.4	1.58µM*	.	.
COC(=O)c1c(C)cc(OC(C)=O)c(C)c1OC(C)=O	-0.1%	3.7%	-2.0	-15.4%	12.4%	-1.3%
Cc1ccc(/C=C/C(=O)N2CCN(S(=O)(=O)c3ccc(C)c(C)c3)CC2)o1	-0.4%	?	0.8	24.6%	17.8µM*	-2.7%
CCCc1nc2ccccc2c(=O)n1/N=C/c1ccccc1O	0.0%	10µM*	3.2	2.51µM*	5.4%	-2.2%
COc1ccc(CNC(=S)NCc2ccc(OC)cc2)cc1	-0.9%	-8.2%[10 µM]	-1.7	12.6µM*	4.7%	4.4%
NC(=S)NNC(=O)c1cccc(Br)c1	-1.0%	-28.4%	3.0	6.31µM*	.	.
CC(C)CNC(=S)Nc1ccccc1F	2.3%	4.47µM*	5.7	6.31µM*	-1.9%	0.3%
Cc1ccc(NC(=S)NCc2ccc(S(N)(=O)=O)cc2)c(C)c1	0.8%	-6.9%	-1.0	19.1%	?	-3.8%[57.1 µM]
CCCS(=O)(=O)N1CCC(N2CCN(Cc3ccc(C)cc3)C(=O)C2=O)CC1	.	.	.	.	16.3%[57.1 µM]	3.3%[57.1 µM]
COc1ccc(C(=O)Nc2ccc(CN3CCOCC3)cc2)cc1Br	-0.7%	-3.3%	-0.1	20.3%	16.4%	-4.0%
CN(Cc1ccccc1)C(=O)c1cnc2n(c1=O)CCS2	0.4%	-2.6%	0.4	-21.4%	18.1%	-6.3%
Cc1nn(C(C)C(=O)NCCCN2CCCCC2C)c(=O)c2c1sc1ccccc12 (stereo not drawn)	0.1%	-1.0%	.	-27.3%	14.6%	4.8%
NS(=O)(=O)c1ccc(NS(=O)(=O)c2ccc(NC(=S)Nc3ccccc3)cc2)cc1	-1.5%	4.7%	-1.9	-26.0%	?	9.0%[57.1 µM]
COc1ccc(Cl)cc1NC(=O)CN(C)C(=O)Cn1[nH]c(=O)c2ccccc2c1=O	.	.	.	.	3.1%	-0.4%
SMILES	GALK inhibitor	VP16 counter	Coupling enz	RORgamma inh	TrxR1 inh	TrxR1 substrate
CCCCn1c(=S)[nH]c2c(oc3ccc(Cl)cc32)c1=O	-1.9%	?	2.3	1.12µM*	.	.
CCOC(=O)C1CCN(C(=O)c2ccccc2NC(C)=O)CC1	-1.6%	4.6%	-0.8	13.5%	15.0%	-3.0%
O=C(Cn1ccc(C(F)(F)F)n1)N/N=C/c1cccs1	1.0%	?	0.3	?	-3.5%	-6.0%
COc1ccc(OC)c2[nH]c(=O)c(CCNC(=S)NC(C)(C)C)cc12	7.1%	11.2µM*	1.6	4.47µM*	9.3%	3.1%
Cc1ccc(N/C(N)=N/c2nc(C)cc(C)n2)cc1	.	-1.5%	2.2	-5.1%	-8.8%	-7.7%
COCCCNC(=O)c1cccn2c(=O)c3cc4ccccc4cc3nc12	2.9%	7.0%	-24.7	-31.1%	-5.6%	-8.0%
CSc1ccccc1NC(=S)N/N=C/c1cccn1Cc1ccc(F)cc1	-1.4%	?	-7.2	?	14.6%[57.1 µM]	-3.8%[57.1 µM]
NC(=O)N[C@@H](Cc1c[nH]c2ccccc12)C(=O)OCC(=O)N1CCCCC1	-0.9%	-8.6%	1.0	-5.8%	27.8%[57.1 µM]	-12.1%[57.1 µM]
COC(=O)C1=C(C)N(C)C(=O)/C1=C\c1ccco1	2.0%	-2.2%	-0.9	0.1%	25.1µM*	-5.6%
CCc1ccc(/C=N/n2c(COc3ccccc3)n[nH]c2=S)cc1	-1.6%	?	-0.4	0.891µM*	-9.9%	-6.0%
COCc1[nH]nc2c1C(c1c(F)cccc1Cl)C(C#N)=C(N)O2 (stereo not drawn)	2.9%	17.8µM*	-38.8*	?	7.1%[57.1 µM]	10.0%[57.1 µM]
Cc1nnc(NC(=O)c2ccc(S(=O)(=O)N3CC(C)CC(C)C3)cc2)o1 (stereo not drawn)	-2.4%	1.41µM*	9.0	1.41µM*	16.4%	1.0%
O=C(CCNc1cccc(F)c1)c1cc2ccccc2o1	-0.2%	2.1%	-5.9	17.1%	7.94µM*	1.3%
COc1ccc(N=NC2C(=O)N(c3ccccc3)N=C2C)cc1 (stereo not drawn)	2.4%	-6.1%	0.6	-33.7%	2.8%	-10.0%
COC(=O)c1cccc(NC(=O)Nc2cc(C(=O)NCc3cccc(F)c3)ccc2N2CCCC2)c1	.	.	.	.	19.2%[57.1 µM]	2.7%[57.1 µM]
CC(C)c1ccc(/C=N/NC(=O)CC(=O)NCc2ccccc2)cc1	-2.6%	5.2%	-0.3	25.1%	-11.0%	-3.9%
Cc1cc(Cl)ccc1C(=O)C1CCCN(C(=O)c2ccc3ncccc3c2)C1 (stereo not drawn)	-1.1%	14.1%	0.8	34.0%	10.5%[57.1 µM]	-17.6%[57.1 µM]
Cc1ccc(N=Cc2cc(Br)cc(Cl)c2O)cc1	-2.6%	-0.4%	-2.9	11.2µM*	-14.2%	-8.2%
Cc1cc(OCC(=O)OCC(=O)N2CCc3ccccc3C2)ccc1Cl	.	.	.	.	3.2%	-3.5%
